40 molecules from PubChem BioAssay (Tox21) can be followed below.

Active and inactive are the calls of the source. A call without a number means that no potency is given here. Calls come from the whole dose curve; as a rule, active = well fitted activation curve with a large enough effect in the repeat runs; inconclusive = weak or mixed curves; inactive = flat fitted curve, though single readings scatter.

The target in the test is KiSS-1 receptor (Homo sapiens) (UniProt Q969F8). In words: Human kisspeptin (KISS1R) small molecule agonists, calcium flux assay in KISS1R-HEK293 cells (AID 1920064). The note with it: KISS1R-HEK293, calcium flux fluorescence, agonist; series mostly up to 76.8 µM. From the text: National Center for Advancing Translational Sciences [NCATS]
Chain of KiSS-1 receptor (Homo sapiens) (Q969F8 whole entry, looked up): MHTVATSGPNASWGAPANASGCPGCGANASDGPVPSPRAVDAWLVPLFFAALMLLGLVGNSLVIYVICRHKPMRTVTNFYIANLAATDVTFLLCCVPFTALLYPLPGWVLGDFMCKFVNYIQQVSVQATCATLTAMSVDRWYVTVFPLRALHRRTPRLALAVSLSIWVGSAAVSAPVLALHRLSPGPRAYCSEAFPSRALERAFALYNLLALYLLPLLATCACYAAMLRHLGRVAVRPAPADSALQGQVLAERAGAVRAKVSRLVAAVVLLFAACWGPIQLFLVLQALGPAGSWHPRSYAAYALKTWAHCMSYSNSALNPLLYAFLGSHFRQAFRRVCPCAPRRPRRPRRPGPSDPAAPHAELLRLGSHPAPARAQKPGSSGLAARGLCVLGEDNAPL
Division of Preclinical Innovation [DPI]
U.S. Environmental Protection Agency [EPA]
National Institutes of Environmental Health Sciences [NIEHS]
National Toxicology Program [NTP]
U.S. Food and Drug Administration [FDA]
Kisspeptin and its receptor KISS1R play key roles in mammalian reproduction due to their involvement in the onset of puberty and control of the hypothalamic-pituitary-gonadal axis such as regulates GnRH release from the hypothalamus. The kisspeptin/KISS1R system also plays a direct role in peripheral organs (including the ovary, testis, uterus, and placenta) and is implicated in reproductive diseases such as miscarriage and polycystic ovary syndrome (PCOS). Abnormal KISS1R activity is associated with abnormal puberty, infertility, endometriosis, and hormone-dependent tumors. The KISS1 receptor (KISS1R, also called GPR54), a G-protein-coupled receptor (GPCR), acts (through phospholipase C) to increase intracellular inositol trisphosphate and then release intracellular calcium stores. Cell-based KISS1R-HEK293 assay is using HEK293 cells that have been genetically engineered to express the human KISS1R, which activity can be measured by calcium signaling. A compound/drug can activate (agonist) KISS1R that can be monitored by levels of intracellular calcium.
KISS1R-HEK293 cells developed by Codex Corp contain human KISS1R gene, which was stably integrated into HEK 293 cells. The compound activation can be detected by fluorescence intensity via calcium flux assay. This cell line has been used to screen the Tox21 10K compound library to identify agonists of KISS1R.
KISS1R-Hek293 cells were dispensed at 1500 cells/4uL/well in 1536-well black wall/clear bottom plates using a multidrop dispenser. After the assay plates were incubated at a 37 C/5% CO2 incubator for 18 hours, 4 microL of Calcium Dye Solution was added to each well. The plates were incubated at 37 C for 1 hour. And then 23 nL of compounds dissolved in DMSO, positive controls, or DMSO only was transferred to the assay plate by a pin tool station. The fluorescence intensity in the plates was measured using FDSS 7000EX kinetic plate reader with a filter set of Ex/Em=480/540 for 3 min at 1 sec intervals. Each test compound was measured at 15 concentrations and in triplicates.
(A change in cytosolic calcium serves as a functional read-out for many receptors and channels.)
In the case of `CCCCC/C(=C\c1ccccc1)CO`, the Potency entry is “inactive”.

`CC(COc1ccccc1)NN` (stereo not given): the Potency result was “inactive”.

Consider `CCCCCCC(=O)c1ccccc1`, for which the Potency entry was “inactive”.

Regarding `CC(C)[C@H]1CC[C@H](C)C[C@@H]1O`, the Potency entry is “inactive”.

In the case of `O=CNc1ccccc1`, the Potency result was “inactive”.

Regarding `CC(C)(C)c1ccc(-c2ccc(C(C)(C)C)cc2)cc1`, the Potency entry was “inactive”.

Take `CCC(=O)OCCc1ccccc1`: the Potency result was “inactive”.

In the case of `O=C1C=CC(=O)N1`, the Potency entry was “inactive”.

For the molecule `CO[C@@]12[C@H](COC(N)=O)C3=C(C(=O)C(C)=C(N)C3=O)N1C[C@@H]1N[C@@H]12`, the Potency result was “inactive”.

Consider `COc1cc(/C=C/c2ccccc2)oc(=O)c1`, for which the Potency entry is “inactive”.

As for `Cc1ccccc1S`, the Potency result is “inactive”.

`CCCOC(=O)CC`: the Potency entry is “inactive”.

On to `CC(C)c1cccc(C(C)C)c1N1C(=O)c2ccc(O)cc2C1=O`, for which the Potency result is “inactive”.

Turning to `CCCCC=O`, the Potency result was “inactive”.

As to `C[C@H]1C[C@H]2[C@@H]3CCC4=CC(=O)C=C[C@]4(C)[C@@]3(Cl)[C@@H](O)C[C@]2(C)[C@@]1(O)C(=O)CO`, the Potency result was “inactive”.

Consider `CN(C)CCCN1c2ccccc2CCc2ccccc21`, for which the Potency result was “inactive”.

`CC(C)OC(=O)c1ccccc1C(=O)OC(C)C`: the Potency result is “inactive”.

`CC/C(C)=N\O[Si](C)(O/N=C(\C)CC)O/N=C(\C)CC`: the Potency entry was “inactive”.

Turning to `CC(C)OC(=O)c1cc(C(=O)OC(C)C)cc([N+](=O)[O-])c1`, the Potency result is “inactive”.

Regarding `CCCCCCOC(=O)c1ccc(O)cc1`, the Potency result was “inactive”.

For `NC(=S)NC(N)=S`, the Potency entry was “inactive”.

For `CC(C)C(C)C`, the Potency entry was “inactive”.

In the case of `Cc1c[nH]c(=S)[nH]c1=O`, the Potency result was “inactive”.

For the molecule `CC1(CN2CCC(n3c(=O)[nH]c4ccccc43)CC2)OCc2ccccc2-n2cccc21` (stereo not given), the Potency entry is “inactive”.

As to `Nc1ccc([N+](=O)[O-])c(N)c1`, the Potency entry was “inactive”.

As to `CC1(C)SC(C)(C)SC(C)(C)S1`, the Potency entry is “inactive”.

In the case of `O=S(c1cc(Cl)cc(Cl)c1O)c1cc(Cl)cc(Cl)c1O`, the Potency result was “inactive”.

With `Oc1ccc(N=Nc2ccccc2)cc1`, the Potency entry is “inactive”.

As to `c1ccc(-c2nc3ccccc3[nH]2)cc1`, the Potency entry is “inactive”.

For `CCN(CC)CCOC(=O)C(c1ccccc1)C1CCCCC1` (stereo not given), the Potency result was “inactive”.

Regarding `CCN(CCC#N)c1ccc(N=Nc2c(Cl)cc([N+](=O)[O-])cc2Cl)cc1`, the Potency result is “inactive”.

For `c1ccc(CN(Cc2ccccc2)Cc2ccccc2)cc1`, the Potency result is “inactive”.

Take `O=C(O)COc1ccc2ccccc2c1`: the Potency result was “inactive”.

For `Oc1ccc2ccccc2c1`, the Potency result was “inactive”.

As for `BrCc1cccc(Oc2ccccc2)c1`, the Potency result is “inactive”.

Regarding `CCCOc1ccc(S(=O)(=O)N2CCN(CC)CC2)cc1-c1nc2c(CC)n(Cc3ccccn3)nc2c(=O)[nH]1`, the Potency result is “inactive”.

Regarding `CCC(C)n1ncn(-c2ccc(N3CCN(c4ccc(OC[C@H]5CO[C@](Cn6cncn6)(c6ccc(Cl)cc6Cl)O5)cc4)CC3)cc2)c1=O` (stereo not given in full), the Potency entry is “inactive”.

`Cc1c(C(=O)O)c(O)cc2c1C(=O)c1c(O)c([C@@H]3O[C@H](CO)[C@@H](O)[C@H](O)[C@H]3O)c(O)c(O)c1C2=O`: the Potency result is “inactive”.

Regarding `Nc1ccn([C@@H]2O[C@H](CO)[C@@H](O)C2O)c(=O)n1` (stereo not given in full), the Potency entry is “inactive”.

With `CC[C@H](C)C(=O)O[C@H]1C[C@H](O)C=C2C=C[C@H](C)[C@H](CC[C@@H](O)C[C@@H](O)CC(=O)O)[C@H]21`, the Potency entry was “inactive”.
